± gives the standard deviation of the averaged measurements. About 5,400 targets were measured; listed, in parts, are those with the largest changes and a random draw of the rest.

Compound in the experiment: Nc1nc2c(ncn2[C@@H]2O[C@H](COP(=O)(O)OP(=O)(O)OP(=O)(O)O)[C@@H](O)[C@H]2O)c(=O)[nH]1 [guanosine triphosphate]
Nature of the experiment: NP40-soluble protein abundance relative to vehicle (solubility fold change) (ratio); higher = more soluble protein in presence of GTP. The method, then:
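Solubility proteome profiling in Jurkat crude lysate. Lysate was treated with Mg-GTP (0.1-10 mM) for 10 min at room temperature and 3 min at 37 °C, then solubilised with 0.8% NP40 and benzonase, followed by ultracentrifugation. Proteins were quantified by TMT10 LC-MS/MS; the value is the NP40-soluble abundance relative to the NP40-processed vehicle, from 3 independent experiments.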

Sequence of UniProt O43795 (O43795 whole entry, one chain of several): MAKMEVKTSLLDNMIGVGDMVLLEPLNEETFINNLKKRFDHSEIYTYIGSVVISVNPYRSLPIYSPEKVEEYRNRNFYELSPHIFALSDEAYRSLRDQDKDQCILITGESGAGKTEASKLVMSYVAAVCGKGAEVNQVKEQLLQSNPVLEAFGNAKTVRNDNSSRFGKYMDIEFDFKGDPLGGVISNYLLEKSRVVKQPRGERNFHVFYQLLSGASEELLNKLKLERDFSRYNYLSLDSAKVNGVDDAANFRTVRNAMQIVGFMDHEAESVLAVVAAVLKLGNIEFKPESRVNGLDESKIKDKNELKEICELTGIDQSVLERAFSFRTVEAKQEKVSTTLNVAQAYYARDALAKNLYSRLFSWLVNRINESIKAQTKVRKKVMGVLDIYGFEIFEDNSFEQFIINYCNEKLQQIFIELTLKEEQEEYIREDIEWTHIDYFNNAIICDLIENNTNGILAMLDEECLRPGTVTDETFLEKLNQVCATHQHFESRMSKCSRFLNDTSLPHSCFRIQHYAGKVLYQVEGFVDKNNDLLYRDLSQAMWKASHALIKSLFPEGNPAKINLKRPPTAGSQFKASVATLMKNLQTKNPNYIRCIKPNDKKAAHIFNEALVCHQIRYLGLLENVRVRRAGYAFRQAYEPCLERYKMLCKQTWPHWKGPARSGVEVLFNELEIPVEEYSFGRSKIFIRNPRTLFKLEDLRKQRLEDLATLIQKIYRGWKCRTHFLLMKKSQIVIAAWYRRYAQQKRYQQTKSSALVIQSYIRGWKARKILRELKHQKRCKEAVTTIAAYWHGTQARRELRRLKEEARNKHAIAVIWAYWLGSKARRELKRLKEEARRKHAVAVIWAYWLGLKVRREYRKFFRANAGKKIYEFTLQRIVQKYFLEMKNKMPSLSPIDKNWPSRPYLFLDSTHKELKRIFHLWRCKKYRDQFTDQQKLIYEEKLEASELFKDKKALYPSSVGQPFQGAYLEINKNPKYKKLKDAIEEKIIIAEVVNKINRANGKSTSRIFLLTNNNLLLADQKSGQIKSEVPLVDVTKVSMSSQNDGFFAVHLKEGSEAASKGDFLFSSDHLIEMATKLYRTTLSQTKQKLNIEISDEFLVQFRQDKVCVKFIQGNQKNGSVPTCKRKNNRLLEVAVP
Sequence of UniProt Q9Y483 (Q9Y483 whole entry, one chain of several): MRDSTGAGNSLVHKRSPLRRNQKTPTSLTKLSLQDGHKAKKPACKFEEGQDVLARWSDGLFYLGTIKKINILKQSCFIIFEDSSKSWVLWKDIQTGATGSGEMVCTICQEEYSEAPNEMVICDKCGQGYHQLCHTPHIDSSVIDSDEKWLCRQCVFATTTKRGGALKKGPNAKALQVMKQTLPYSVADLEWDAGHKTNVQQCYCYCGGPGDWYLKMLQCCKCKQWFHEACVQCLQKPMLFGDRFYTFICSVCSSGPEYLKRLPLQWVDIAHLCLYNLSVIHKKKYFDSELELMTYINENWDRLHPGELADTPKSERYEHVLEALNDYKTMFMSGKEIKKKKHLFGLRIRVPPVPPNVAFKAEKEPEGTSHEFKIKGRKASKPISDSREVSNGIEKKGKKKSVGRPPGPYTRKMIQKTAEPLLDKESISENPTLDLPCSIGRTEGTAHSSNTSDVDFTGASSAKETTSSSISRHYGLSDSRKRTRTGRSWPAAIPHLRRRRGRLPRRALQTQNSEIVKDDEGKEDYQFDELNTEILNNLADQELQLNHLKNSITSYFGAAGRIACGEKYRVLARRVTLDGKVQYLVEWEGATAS
Sequence of UniProt Q9NZ52 (Q9NZ52 whole entry, one chain of several): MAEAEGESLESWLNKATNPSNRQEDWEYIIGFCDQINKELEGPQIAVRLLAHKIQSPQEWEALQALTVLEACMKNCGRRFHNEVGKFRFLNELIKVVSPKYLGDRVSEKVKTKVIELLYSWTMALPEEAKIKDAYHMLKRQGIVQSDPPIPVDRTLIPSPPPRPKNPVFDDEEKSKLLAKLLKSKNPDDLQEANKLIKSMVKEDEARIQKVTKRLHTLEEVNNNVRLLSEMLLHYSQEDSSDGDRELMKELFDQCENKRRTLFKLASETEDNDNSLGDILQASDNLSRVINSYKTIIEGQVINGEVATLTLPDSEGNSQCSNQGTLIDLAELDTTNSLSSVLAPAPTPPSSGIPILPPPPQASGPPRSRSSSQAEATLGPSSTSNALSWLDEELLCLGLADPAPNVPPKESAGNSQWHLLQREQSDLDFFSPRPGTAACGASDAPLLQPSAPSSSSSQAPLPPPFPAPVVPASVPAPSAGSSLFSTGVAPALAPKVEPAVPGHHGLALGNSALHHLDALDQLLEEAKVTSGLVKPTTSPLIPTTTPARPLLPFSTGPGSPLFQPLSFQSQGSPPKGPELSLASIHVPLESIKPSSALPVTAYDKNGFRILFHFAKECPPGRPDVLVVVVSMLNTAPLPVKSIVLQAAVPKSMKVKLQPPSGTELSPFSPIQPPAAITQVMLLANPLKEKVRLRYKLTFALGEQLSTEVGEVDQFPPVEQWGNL
Sequence of UniProt P22102 (P22102 whole entry, one chain of several): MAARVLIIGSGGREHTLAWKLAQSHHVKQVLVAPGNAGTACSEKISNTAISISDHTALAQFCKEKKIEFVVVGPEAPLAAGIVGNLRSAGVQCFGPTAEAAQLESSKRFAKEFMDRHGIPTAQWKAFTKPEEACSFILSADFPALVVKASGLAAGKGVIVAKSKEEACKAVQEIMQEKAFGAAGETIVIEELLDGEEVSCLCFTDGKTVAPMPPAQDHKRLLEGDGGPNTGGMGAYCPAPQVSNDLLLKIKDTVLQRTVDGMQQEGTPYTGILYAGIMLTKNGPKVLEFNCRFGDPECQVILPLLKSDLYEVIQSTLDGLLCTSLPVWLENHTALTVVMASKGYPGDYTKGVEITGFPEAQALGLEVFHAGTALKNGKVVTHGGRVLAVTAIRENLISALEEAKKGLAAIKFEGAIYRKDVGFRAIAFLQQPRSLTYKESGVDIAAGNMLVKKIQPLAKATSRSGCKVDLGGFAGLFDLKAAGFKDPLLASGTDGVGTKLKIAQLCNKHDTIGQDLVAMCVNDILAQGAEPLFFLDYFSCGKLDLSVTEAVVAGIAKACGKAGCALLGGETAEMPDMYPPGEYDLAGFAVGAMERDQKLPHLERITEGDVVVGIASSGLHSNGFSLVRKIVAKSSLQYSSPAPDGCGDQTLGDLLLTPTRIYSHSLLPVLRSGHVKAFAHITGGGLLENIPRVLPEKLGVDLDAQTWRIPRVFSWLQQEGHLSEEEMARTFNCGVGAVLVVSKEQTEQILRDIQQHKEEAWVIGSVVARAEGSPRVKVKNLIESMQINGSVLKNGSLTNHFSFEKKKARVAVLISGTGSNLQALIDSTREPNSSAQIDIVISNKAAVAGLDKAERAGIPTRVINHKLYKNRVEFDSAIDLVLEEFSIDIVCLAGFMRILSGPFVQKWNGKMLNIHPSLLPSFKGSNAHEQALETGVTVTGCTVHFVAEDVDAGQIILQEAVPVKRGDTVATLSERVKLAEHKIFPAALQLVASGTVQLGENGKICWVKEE

Take “A0A087WYN2|J3KSS7|Q9NZ52|Q9NZ52-4 (UniProt Q9NZ52)”: the NP40-soluble protein abundance turned out to be 0.909 ± 0.037 (concentration: 0.1mM); 0.905 ± 0.087 (concentration: 0.5mM); 0.957 ± 0.09 (concentration: 1mM); 0.915 ± 0.13 (concentration: 2mM); 0.92 ± 0.14 (concentration: 4mM); 0.94 ± 0.16 (concentration: 6mM). Besides, the NP40-soluble protein abundance by setting is: (concentration: 8mM) 0.921 ± 0.08; (concentration: 10mM) 0.896 ± 0.057.
Take “B4DZG1|Q9Y483|Q9Y483-3|Q96G26|Q9Y483-2|Q9Y483-4 (UniProt Q9Y483)”: the NP40-soluble protein abundance by setting is: (concentration: 0.1mM) 1.11 ± 0.061; (concentration: 0.5mM) 1.09 ± 0.032; (concentration: 1mM) 1.16 ± 0.044; (concentration: 2mM) 1.26 ± 0.074; (concentration: 4mM) 1.4 ± 0.068; (concentration: 6mM) 1.45 ± 0.095. The NP40-soluble protein abundance by setting is: (concentration: 8mM) 1.64 ± 0.2; (concentration: 10mM) 1.78 ± 0.18.
For the target “C9JKQ7|C9JTV6|C9JZG2|P22102 (UniProt P22102)”, the NP40-soluble protein abundance (concentration: 0.1mM) came out at 0.96 ± 0.015; the NP40-soluble protein abundance (concentration: 0.5mM) came to 0.985 ± 0.03; the NP40-soluble protein abundance (concentration: 1mM) was 0.9188 ± 0.0076; the NP40-soluble protein abundance (concentration: 2mM) came to 0.909 ± 0.023; the NP40-soluble protein abundance (concentration: 4mM) stood at 0.895 ± 0.026; the NP40-soluble protein abundance (concentration: 6mM) amounted to 0.894 ± 0.017. The NP40-soluble protein abundance came out at 0.863 ± 0.039 (concentration: 8mM) and 0.863 ± 0.022 (concentration: 10mM).
As to E9PDF6|O43795|O43795-2 (UniProt O43795), the NP40-soluble protein abundance reads like this: (concentration: 0.1mM) 1.44 ± 0.25; (concentration: 0.5mM) 2.35 ± 0.38; (concentration: 1mM) 2.32 ± 0.37; (concentration: 2mM) 2.41 ± 0.43; (concentration: 4mM) 2.4 ± 0.41; (concentration: 6mM) 2.37 ± 0.38. The NP40-soluble protein abundance worked out at 2.33 ± 0.3 (concentration: 8mM) and 2.21 ± 0.26 (concentration: 10mM).
For the target “A8MXF6|B7ZBD5|Q9UBK7|Q9UBK7-2|Q9UBK7-3|Q9UNT1|Q9UNT1-2|Q9UNT1-3 (UniProt Q9UNT1+Q9UBK7+B7ZBD5+A8MXF6)”, the NP40-soluble protein abundance worked out at 1.03 ± 0.038 (concentration: 0.1mM); 1.03 ± 0.035 (concentration: 0.5mM); 1.02 ± 0.032 (concentration: 1mM); 1.01 ± 0.084 (concentration: 2mM); 0.947 ± 0.046 (concentration: 4mM); 0.955 ± 0.071 (concentration: 6mM). For the same target, the NP40-soluble protein abundance (concentration: 8mM) amounted to 0.949 ± 0.053 and the NP40-soluble protein abundance (concentration: 10mM) was 0.94158 ± 0.00038.
